Screens from PubChem.
Many of the other results were omitted from the sample, so hits are more common in it than they were.
BLM inh: inhibitors of human Bloom syndrome helicase BLM | P54132 | 0.2% of 350,000 active | Potency, µM (titrated, usually from 56.1 µM), for inactives: at the top dose activity change, negative = inhibition, most hits filed as inhibitors | recombinant BLM DNA unwinding, fluorescence dequenching;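 note: plate controls were vehicle for no effect and no enzyme for full effect; nearly all actives have a fitted effect of over 35% in size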
RECQ1 helicase: blocks DNA unwinding by human RECQ1 | P46063 | RECQ1 DNA unwinding, red fluorescence kinetic read | Potency, µM (series often up to 57.3 µM), for the others: at the highest dose activity, negative = inhibition, usual class: inhibitors | 0.54% of 240,000 active | AID 2549;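 note: plate controls were vehicle for no effect and no enzyme for full effect; nearly all actives have a fitted effect of over 30% in size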
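RECQ1T1 50 nM; forked duplex (20 bp + 30-nt ss tails) 200 nM, ATP 2 mM final; pH 8.0, 2 mM MgCl2, 2.5 ug/ml poly(dI-dC); 15 min compound preincubation; discontinuous kinetic read over 2 h at RT.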
APE1 inh: inhibitors of human APE1 endonuclease; P27695; AID 2517; recombinant APE1, TAMRA/BHQ-2 abasic DNA cleavage fluorescence; Potency, µM (highest dose often 65.8 µM), without a hit: at the top dose activity change, negative = inhibition, actives largely listed as inhibitors; 0.35% of 350,000 active;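 note: plate controls were vehicle for no effect and reference inhibitor for full effect; nearly all actives have a fitted effect of over 55% in size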
Target sequence (P27695 whole entry, looked up): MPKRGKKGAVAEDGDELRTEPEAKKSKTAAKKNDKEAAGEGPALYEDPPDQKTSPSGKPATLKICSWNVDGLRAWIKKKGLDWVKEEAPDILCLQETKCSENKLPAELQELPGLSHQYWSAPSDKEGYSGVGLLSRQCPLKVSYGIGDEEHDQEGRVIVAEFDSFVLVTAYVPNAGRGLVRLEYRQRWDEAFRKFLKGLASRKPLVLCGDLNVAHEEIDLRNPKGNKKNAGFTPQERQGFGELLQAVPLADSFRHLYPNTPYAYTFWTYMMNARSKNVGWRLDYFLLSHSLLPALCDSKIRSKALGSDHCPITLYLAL
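Compound pre-exposure to 0.75 nM APE1, 15 min at ambient temperature. Reaction initiated with 50 nM TAMRA/BHQ-2 THF substrate, read immediately in kinetic mode, 525 nm excitation, 598 nm emission.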
GoLoco inh red: blocks human Gai1 binding to RGS12 GoLoco peptide, red readout; Potency, µM (series often up to 61.6 µM), for inactives: at the highest dose activity, negative = inhibition, actives largely listed as inhibitors; P63096; Gai1:RGS12 GoLoco peptide FP, rhodamine, 10 min; 0.44% of 230,000 active; active = well fitted inhibition curve with a large enough effect, not every such curve was filed as active; inactive = no such curve, though single readings can be large or run the other way; note: nearly all actives have a fitted effect of over 30% in size
Target sequence (P63096 whole entry, looked up): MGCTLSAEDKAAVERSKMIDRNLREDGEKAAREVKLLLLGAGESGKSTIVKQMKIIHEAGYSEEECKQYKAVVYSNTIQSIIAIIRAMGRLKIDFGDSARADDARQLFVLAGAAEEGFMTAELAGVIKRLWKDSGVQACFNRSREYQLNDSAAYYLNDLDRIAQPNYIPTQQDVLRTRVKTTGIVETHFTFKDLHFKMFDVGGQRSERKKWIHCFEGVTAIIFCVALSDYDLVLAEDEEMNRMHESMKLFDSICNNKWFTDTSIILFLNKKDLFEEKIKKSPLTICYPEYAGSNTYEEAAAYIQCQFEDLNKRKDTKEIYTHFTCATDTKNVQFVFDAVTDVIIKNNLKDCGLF
JMJD2E inh: inhibitors of human JMJD2E histone demethylase | 1.6% of 230,000 active | B2RXH2 | Potency, µM (top dose mostly 57.1 µM), for the others: top-dose activity change, negative = inhibition, hits mostly inhibitors | JMJD2E catalytic domain, FDH-coupled NADH fluorescence (FDH is formaldehyde dehydrogenase) | AID 2147; active = well fitted inhibition curve with a large enough effect, not every such curve was filed as active; inconclusive = small, poorly fitted or top-dose-only effect, or another doubt; inactive = no such curve, though single readings can be large or run the other way;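 note: 0% = wells with enzyme and -100% = buffer wells without enzyme; nearly all actives have a fitted effect of over 50% in size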
L3MBTL1 block: L3MBTL1 (human) inhibition. Potency, µM (top dose mostly 57.1 µM), without a hit: at the top dose activity, negative = inhibition, usual class: inhibitors. Q9Y468. 0.66% of 230,000 active. AlphaScreen L3MBTL1–H3K9me1 peptide binding; note: nearly all actives have a fitted effect of over 60% in size
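Displacement of a biotinylated histone H3(1-15) peptide monomethylated at Lys9 (75 nM) from L3MBTL1 (50 nM) was measured by AlphaScreen after a 30 min room-temperature compound incubation; cefsulodin titration served as intraplate control.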
Active calls of the source: *; i = inactive; u = inconclusive; x = not tested or not shown; ! = not confirmed by another sample; [ ] = remark or other dose. Unless noted, calls come from the whole dose curve; as a rule, active = well fitted curve in the direction sought with a large enough effect; inconclusive = small, poorly fitted or top-dose-only effect, or another doubt; inactive = no such curve, though single readings can be large; an effect the other way counts as inactive or inconclusive. Unless noted, % is set by controls: 0 for no effect and ±100 for the full control effect; potency is the fitted concentration of half-maximal effect.

SMILES | BLM inh | RECQ1 helicase | APE1 inh | GoLoco inh red | JMJD2E inh | L3MBTL1 block
Cc1oc(C)c2c(=O)ccc3c(c12)OC(N)=C(C#N)C3c1ccc(F)cc1 (stereo not drawn) | 6% | -4% | 1% | 196% | u | 28µM*
COc1cccc(CNc2ccc(N3CCC(C)CC3)cc2)c1OC | -5% | -3% | -1% | -24% | 13µM* | u
Cc1ccc(CNC(=O)c2ccc(CSCc3ccccc3Cl)o2)cc1 | -9% | x | x | x | x | x
O=C(Cc1n[nH]c(=O)[nH]c1=O)N/N=C/c1ccccc1O | 0% | 0% | -4% | 2% | 14µM* | 2%
Cc1coc2c(C)c3oc(=O)c(CCC(=O)N[C@@H](C)C(=O)N[C@@H](Cc4ccccc4)C(=O)O)c(C)c3cc12 | -6% | x | 13µM* | x | x | x
Nc1ccc(N)c(Cl)c1 | x | 22µM* | u | -8% | x | x
O=C(O)COc1ccccc1/C=C1\SC(=S)N(/N=C/c2ccccc2O)C1=O | 6% | -1% | -5% | 7% | -11% | -15%
COc1ccc2c(c1)C(=O)[C@@H](OC(=O)NCCc1ccc(OC)c(OC)c1)[C@H](c1ccc(OC)c(Br)c1)O2 | 0% | -10% | 22% | 4% | -10% | x
Cc1nc2ccccc2c(=O)n1/N=C/c1c(O)ccc2ccccc12 | -5% | 11% | 3% | 7% | -14% | 22µM*
O=C(N/N=C/c1cc([N+](=O)[O-])ccc1O)C1CCCCC1 | 8% | i | u | -12% | 7.1µM* | 6%
COc1cc(NC(=O)NCCc2c(C)nn(C)c2C)cc(OC)c1OC | 1% | x | x | x | x | x
Cc1ccc2c(c1C)NC(C(=O)O)C1CC=CC21 (stereo not drawn) | 18µM* | 5µM* | u | 64% | 20µM* | 5µM*
Cc1nc2ccc(C(=O)N/N=C/c3cc([N+](=O)[O-])ccc3O)cc2[nH]1 | -10% | i | 25% | 16% | 35µM* | -22%
COc1ccc2nc(NC(=O)C3CCCN(S(=O)(=O)c4cccc5nonc45)C3)sc2c1 (stereo not drawn) | -6% | -4% | -2% | 13% | -1% | -8%
Cc1cc2nc(-c3ccc(SCC(=O)N4CCN(C(=O)c5ccco5)CC4)nc3)[nH]c2cc1C | 1% | -25% | -9% | 79% | u | 32µM*
O=C(NCCc1ccccc1)c1ccc2nc(-c3ccco3)c(-c3ccco3)nc2c1 | 7.1µM* | u | u | -5% | u | x
COC1[C@@H](O[C@@H]2O[C@H](C)[C@@H](O[C@H]3C[C@@](C)(O)[C@H](OC(=O)CC(C)C)[C@H](C)O3)[C@H](N(C)C)[C@H]2O)[C@@H](CC=O)C[C@@H](C)[C@@H](O)/C=C/C=C/C[C@@H](C)OC(=O)C[C@H]1OC(C)=O (stereo partly drawn) | x | x | -2%[21 µM] | x | x | x
COc1cccc(/C=N/NC(=O)C(=O)N2CCCC2)c1O | 1% | -2% | -1% | -21% | 0% | 22µM*
c1ccc(C2CC(c3cccs3)=NN2c2ccccc2)cc1 (stereo not drawn) | -14% | -4% | -4% | 3% | u | 292%
CC1=C(C(=O)Nc2cccnc2)C(c2cccc(Br)c2)n2nc(SCc3ccccc3)nc2N1 (stereo not drawn) | -2% | x | x | x | x | x
c1ccc(-c2cn(C[C@H]3CC[C@@H]([C@@H]4CC[C@H](Cn5cc(-c6ccccn6)nn5)O4)O3)nn2)nc1 | 0% | x | 26% | x | x | 2.5µM*
CC1(C)S[C@@H]2[C@H](NC(=O)[C@H](C(=O)O)c3ccsc3)C(=O)N2[C@H]1C(=O)O | -2% | -1% | 5% | 25µM*! | 13% | -14%
Cc1csc(NC(=O)C2=NN(c3ccccc3)C(=O)CC2)n1 | -5% | i | 3% | 12% | -5% | 8%[11.4 µM]
O=C(O)C1CSC(c2ccncc2)N1 (stereo not drawn) | 3% | 1% | -3% | -10% | -14% | 12%
Cc1ccc(S(=O)(=O)/N=C2\C=C(Nc3cccc(C(=O)O)c3)C(=O)c3ccccc32)cc1 | 20µM* | x | -13% | x | x | x
SMILES | BLM inh | RECQ1 helicase | APE1 inh | GoLoco inh red | JMJD2E inh | L3MBTL1 block
C/C=C\C1=CCCC1Nc1ncnc2ccc(-c3c(C)noc3C)cc12 (stereo not drawn) | -12% | -7% | -12% | x | x | x
Cc1cccc2cc(-c3nc4c(C)cccn4c3NCc3ccco3)c(=O)[nH]c12 | 1% | -2% | -5% | 10% | 0% | x
CC(C)(C)OC(=O)NCCCCC1=CC2=CC(=O)C(C)(OC(=O)CCc3ccccc3)C(=O)C2=CO1 (stereo not drawn) | -2% | -7% | -10% | 35% | 4% | x
O=C(Nc1cccc([N+](=O)[O-])c1)c1cccc(C(=O)Nc2cccc([N+](=O)[O-])c2)c1 | u | -4% | u | 13% | -6% | -3%
CC(=O)Nc1ccc(NC(=O)CN(c2ccc(C34CC5CC(CC(C5)C3)C4)cc2)S(C)(=O)=O)cc1 | -13% | i | 4% | 4% | 7% | -7%
Cc1[nH]n(-c2ccccc2)c(=O)c1N=Nc1c(O)cc(S(=O)(=O)N(C)C)c2ccccc12 | x | x | 19% | x | x | 7.9µM*
O=C(NCc1ccccc1)c1c2c(nc3ccccc13)C(=O)N(C1CCCCC1)C2 | 0% | x | x | x | x | x
COc1ccc(C(=O)c2ccc(O)cc2)c(O)c1O | -8% | 14µM* | u | -1% | 16µM* | x
C=CCN1CCc2cc(O)c(O)cc2[C@H](c2ccccc2)C1 | 4% | -19% | 8% | 5% | 25µM* | x
O=C(O)COc1ccccc1/C=C1\SC(=S)N(NC(=O)c2ccccc2O)C1=O | x | x | 15% | x | x | 13µM*
COc1ccc(CNS(=O)(=O)c2cc3c(cc2C)n(C)c(=O)c(=O)n3C)cc1 | 0% | x | x | x | x | x
Oc1c(Br)cc(Br)c2cccnc12 | 1% | i | -1% | 1% | 20µM* | x
N#C/C(=C\c1ccc(O)c(O)c1)C(=O)NCCCc1ccccc1 | u | 16µM* | 5% | 4% | 3.2µM* | u
NC1=Nc2cccc3cccc1c23 | 3% | u | -9% | 20µM* | u | -34%
COc1cccc(/C=N/NC(=O)CSc2ccccc2C)c1O | -2% | -5% | -9% | 3% | 28µM* | 13%
Cc1ccc(NC(=S)NNC(=O)c2nn(C)cc2Cl)cc1 | -3% | -4% | 1% | 11% | 20µM* | 6%
COc1ccc(S(=O)(=O)c2c(N)n(Cc3ccco3)c3nc4ccccc4nc23)cc1 | u | -10% | -7% | 44% | u | 28µM*
c1cc2c(cc1Cn1cnnn1)OCO2 | -16% | 13% | -4% | -2% | u | 43%
C/C(=N\Nc1ccc(C(=O)O)cc1)c1ccc2c(c1)Nc1ccccc1S2 | -8% | -3% | -9% | -2% | u | 28µM*
